Consider 38 compounds from PubChem BioAssay (NCI).

About 83,000 compounds went through this panel and 20% of them were active in at least one assay; those are over-represented in the sample as a whole.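 96-well plates, one dose, 48 hours. Percent growth reported; active if below 10.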 Values without a mark were called inactive. Active and inactive are the calls of the source.

The test system of this experiment is SK-MEL-5 melanoma. The experiment is described as follows: NCI-60 one-dose screen, 48 h (100 = growth as untreated, 0 = no growth, -100 = all killed). The note with it: 10 µM unless noted.
Consider `COC(=O)[C@]12CC[C@@H](C)[C@H](C)[C@@H]1C1=CC[C@@H]3[C@@]4(C)C(C=O)=C[C@@](C)(COC(C)=O)[C@@H]4[C@H](O)C[C@@]3(C)[C@]1(C)CC2`, for which the growth is -93.3% (active). Then `CCc1c2c(nc3ccc(OC(=O)OCc4ccc(B5OC(C)(C)C(C)(C)O5)cc4)cc13)-c1cc3c(c(=O)n1C2)COC(=O)[C@]3(O)CC`, with -84.2% (active). With `N#Cc1c(N2CCNCC2)nc2sc3cc(Cl)c(Cl)cc3n2c1=N`, the growth was 89.9%.

As to `Cc1ccc(/C=C/c2c(C(=O)/C=C/c3ccc(C(F)(F)F)cc3)c(C)nc3ccccc23)cc1`, the growth was -86.4% (active).

With `COc1ccc2c(c1)[nH]c(=O)c1c3cccnc3cn21`, the growth is -33.6% (active). Then `COc1ccc2c(c1)C(=O)/C(=C/c1cccc(OCC(=O)Nc3nc(C)c(C)s3)c1)O2`, with 40.4%; and `COc1cccc(-c2nn(-c3ccccc3)cc2-c2ccnc(NCCNC(=O)c3ccccc3)c2)c1`, with 34.5%. Then `COC(=O)/C=C1\S/C(=N\NS(=O)(=O)c2ccc(C)cc2)N(c2ccccc2)C1=O`, with 100%; and `Cc1ccc(-c2cc3c(cc2O)C2CCCCC2(N2CCOCC2)O3)cc1` (stereo not drawn), with 99.1%; and `CCOc1ccccc1-c1cc(-c2cccs2)c(C#N)c(=O)[nH]1`, with 85.8%. Then `N#Cc1nc(C#N)c(Sc2ccccc2)c(Sc2ccccc2)c1Sc1ccccc1`, with -93.2% (active); and `CCN1CCN(c2cc(C)nc(NCc3cc(Nc4ccnc5cc(Cl)ccc45)ccc3F)n2)CC1`, with -85.5% (active). For `Cn1ccc2c(c1=O)C(=O)c1nccc3c1c-2nc1ccccc13`, the growth is 95%. Then `COC1=CC(=O)C[C@@H](C)[C@]12Oc1c(Cl)c(OC)cc(OC)c1C2=O`, with 84.3%; and `O=C1CCc2c(sc3[nH]c(=S)n(-c4ccc(OC(F)(F)F)cc4)c(=O)c23)C1`, with 22.6%; and `COc1cc(C(=O)/C=C/c2c(-c3ccc(F)cc3)nc3sc(C)cn23)cc(OC)c1OC`, with -88.8% (active). In the case of `Cc1nn(-c2ccccc2)c(Oc2ccc(Cl)cc2)c1/C=N\N=c1/sc2ccccc2n1C`, the growth is 93.3%. Consider `COC(=O)c1ccc(C2Nc3ccc(S(=O)(=O)Nc4ccc(C)c(C)c4)cc3C3OCCC23)cc1` (stereo not drawn), for which the growth was 58%.

On to `CCCCCCCCn1ccc2cc(NC(=O)Cn3cc(CN4CCCC4)nn3)ccc21`, for which the growth is 30.7%. Take `O=S(=O)(Nc1cccc(Cl)c1)c1ccc(-c2cnc(C3CC3)o2)cc1`: the growth was 16.4%. As to `COc1ccc(-c2nc(SC(C)C)nc(NNC(N)=S)c2C#N)cc1`, the growth is 28.9%.

As to `Cc1cc(NCc2cc(Nc3ccnc4cc(Cl)ccc34)ccc2F)nc(N2CCN(C)CC2)n1`, the growth was -98% (active).

On to `Cc1ccc2nc(C)c(-c3nnc(SCc4ccc(C#N)cc4)o3)n2c1`, for which the growth is 92.9%. In the case of `CCN1C(=O)N(CC)C2Nn3c(s/c(=C\c4ccc(Cl)cc4Cl)c3=O)=NC21` (stereo not drawn), the growth is 24.5%.

For `C[n+]1cc2cc(C(N)=O)[nH]c3c(=N)c(Cl)c(N)c1c23`, the growth is 79.2%. Then `CCc1ccccc1-n1c(-c2ccc(Cl)cc2)cc(-c2ccc(Cl)cc2)c(C#N)c1=O`, with 88.7%; and `Cc1ccc2nc(NC(=O)CSc3nc(-c4ccccc4)c(C#N)c(=O)n3Cc3ccccc3)sc2c1`, with 83.1%. Then `COc1ccc(C2=Nc3c(N)ncnc3NC(c3ccc4c(c3)OCO4)C2)cc1` (stereo not drawn), with 88.2%; and `Clc1ccc(-c2c3ccc(=[N+]4CCCCC4)cc-3oc3cc(N4CCCCC4)ccc23)cc1`, with -95.4% (active).

`CCCCN(CCCC)CC(C)(C)C(O)c1ccc(OC)c2ccccc12` (stereo not drawn): the growth was 50.7%. For the compound `C(=N\Nc1ncc(-c2cc3cc4c(cc3o2)OCO4)s1)/c1ccco1`, the growth is 87.4%. Take `O=C(c1ccccc1)c1c(/C=C/c2ccccc2)nc2ccccc2c1/C=C/c1ccc(Br)cc1`: the growth is 101%. As to `Cc1cc(NCc2cc(Nc3ccnc4cc(Cl)ccc34)ccc2F)nc(N2CCN(c3ccccc3)CC2)n1`, the growth was 53.3%.

For the compound `O=[N+]([O-])c1ccc(N2c3ccncc3Sc3ccncc32)cc1`, the growth was 112%. Take `COc1cc(C2CC(=O)Nc3c2c(C)nn3-c2nc3ccccc3[nH]2)c(OC)c(OC)c1OC` (stereo not drawn): the growth was 46.7%. Then `Cc1c2c(c(C)c3c1oc1cc(O)ccc13)C(=O)N(CCN1CCCCC1)C2=O`, with 96%; and `COCN1CCC2N(COC)CCC3N(COC)CCC1N23` (stereo not drawn), with 109%. For `Cc1cc(C)c(-c2c(C)cc(C)cc2CBr)c(CBr)c1`, the growth was 77.6%.
